Results published in PubChem BioAssay AID1345085 (National Center for Advancing Translational Sciences (NCATS), 2018).
Records with an inconclusive call do not appear. Where a call stands in place of a potency, no number is given. Calls of active or inactive are those of the source. The call rests on the fitted dose curve; in most records, active means well fitted cell-killing curve with a large enough effect; inconclusive means small, poorly fitted or top-dose-only effect, or effect the other way; inactive means no such curve, though single readings can be large or run the other way.

system: C33A; assay: Confirmatory qHTS for gynecologic anti-cancer compounds from libraries of approved drugs and bioactive compounds; details: gynecologic cancer cell panel viability, ATPlite luminescence, 48 h; series mostly up to 57.6 µM; further: nearly all actives have a fitted effect of over 55% in size
Procedure, shortened: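 Viability is measured as ATP-dependent luciferase light using ATPlite, read 15 min after reagent addition at room temperature. Compounds, in DMSO, span 57.5 uM down to 0.977 nM over 11 threefold steps for 48 h.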
Potency means the concentration at half of the fitted maximal effect.

| Compound | Potency |
| --- | --- |
| COc1cc2nccc(Oc3ccc(NC(=O)C4(C(=O)Nc5ccc(F)cc5)CC4)cc3)c2cc1OC | 15.3 µM (active) |
| O=c1c2ccccc2nc2n1CCc1c-2[nH]c2ccccc12 | inactive |
| CNCc1ccc(-c2[nH]c3cc(F)cc4c3c2CCNC4=O)cc1 | inactive |
| CCCCc1oc2ccc(NS(C)(=O)=O)cc2c1C(=O)c1ccc(OCCCN(CCCC)CCCC)cc1 | 27.3 µM (active) |
| Fc1cc(-c2cccc3ncc(-c4cnn(C5CCNCC5)c4)nc23)cc(F)c1CN1CCOCC1 | 24.3 µM (active) |
| CC[C@@]1(O)C(=O)OCc2c1cc1n(c2=O)Cc2cc3cc(O)ccc3nc2-1 | 0.306 µM (active) |
| COc1cc(Nc2c(C#N)cnc3cc(OCCCN4CCN(C)CC4)c(OC)cc23)c(Cl)cc1Cl | 27.3 µM (active) |
| CCN(CC)CCNC(=O)c1c(C)[nH]c(/C=C2\C(=O)Nc3ccc(F)cc32)c1C | 22.4 µM (active) |
| CN(C)CCC(CSc1ccccc1)Nc1ccc(S(=O)(=O)NC(=O)c2ccc(N3CCN(Cc4ccccc4-c4ccc(Cl)cc4)CC3)cc2)cc1[N+](=O)[O-] (stereo not drawn) | inactive |
| NS(=O)(=O)OC[C@@H]1C[C@@H](n2ccc3c(N[C@H]4CCc5ccccc54)ncnc32)C[C@@H]1O | 4.85 µM (active) |
| CC(=O)c1cnc2ccc(-c3cc(Cl)c(O)c(Cl)c3)nc2c1NC1CCC(CN(C)C)CC1 (stereo not drawn) | 1.4 µM (active) |
| FC(F)(F)c1ccc(/C=C/c2nc(COc3ccc(CCCCn4ccnn4)cc3)co2)cc1 | inactive |
| CN1C2CCC1CC(OC(=O)[C@H](CO)c1ccccc1)C2 (stereo partly drawn) | inactive |
| CN(Cc1cnc2nc(N)nc(N)c2n1)c1ccc(C(=O)N[C@@H](CCC(=O)O)C(=O)O)cc1 | inactive |
| Cc1ccc(C(=O)Nc2ccc(CN3CCN(C)CC3)c(C(F)(F)F)c2)cc1C#Cc1cnc2[nH]ncc2c1 | 17.2 µM (active) |
| NC(=O)Nc1cc(-c2cccc(F)c2)sc1C(=O)NC1CCCNC1 (stereo not drawn) | 0.485 µM (active) |
| OCc1ccc(-c2ccc(-c3ccc(CO)s3)o2)s1 | inactive |

| Compound | Potency |
| --- | --- |
| O=C(CCCCCCNC(=O)c1cnc(N(c2ccccc2)c2ccccc2)nc1)NO | 10.9 µM (active) |
| Cc1cc(CN2CCN(c3c(Br)cnc4nc(-c5ccc(N6CCN(C)CC6)cc5)[nH]c34)CC2)no1 | 24.3 µM (active) |
| C[C@]12CCC(=O)C=C1CC[C@@H]1[C@@H]2[C@@H](O)C[C@@]2(C)[C@H]1CC[C@]2(O)C(=O)CO | inactive |
| Cn1cnc2c(F)c(Nc3ccc(Br)cc3F)c(C(=O)NOCCO)cc21 | inactive |
| Cc1ccccc1C(OCCN(C)C)c1ccccc1 (stereo not drawn) | inactive |
| CCc1cccc(CC)c1NC(=O)N1Cc2[nH]nc(NC(=O)c3ccc(N4CCN(C)CC4)cc3)c2C1 | inactive |
| CCC1C(=O)N(C)c2cnc(Nc3ccc(C(=O)NC4CCN(C)CC4)cc3OC)nc2N1C1CCCC1 (stereo not drawn) | 0.0544 µM (active) |
| CN(C)CC/C=C1\c2ccccc2COc2ccccc21 | inactive |
| CC1=C(CO)C(=O)O[C@@H]([C@@H](C)[C@H]2CC[C@H]3[C@@H]4C[C@H]5O[C@]56[C@@H](O)C=CC(=O)[C@]6(C)[C@H]4CC[C@]23C)C1 | 2.11 µM (active) |
| O=C(O)C1(Cc2cccc(Nc3nccs3)n2)CCC(Oc2cccc(Cl)c2F)CC1 (stereo not drawn) | inactive |
| CC(C)Nc1cc(-c2c[nH]c(C(=O)N[C@H](CO)c3cccc(Cl)c3)c2)c(Cl)cn1 | inactive |
| CS(=O)(=O)c1ccc(-c2cnc(N)c(C(=O)Nc3ccccc3)n2)cc1 | inactive |
| CCc1nc(C(N)=O)c(Nc2ccc(N3CCC(N4CCN(C)CC4)CC3)c(OC)c2)nc1NC1CCOCC1 | inactive |
| CN1CCN(c2cccc(Nc3nc4c(-c5ccc(S(C)(=O)=O)cc5)cccn4n3)c2)CC1 | inactive |
| Cc1ccc(C(=O)N(CCCN)C(c2oc3cc(Cl)ccc3c(=O)c2Cc2ccccc2)C(C)C)cc1 (stereo not drawn) | 0.769 µM (active) |
| CC(C)[C@@H](CS(=O)(=O)C(C)C)N1C(=O)[C@@](C)(CC(=O)O)C[C@H](c2cccc(Cl)c2)[C@H]1c1ccc(Cl)cc1 | inactive |
